# Article PMC7819943, “Rice protein-binding microarrays: a tool to detect cis-acting elements near promoter regions in rice”
# Over roughly 39,000 sequences, “fluorescence intensity (a.u.)” has its median near 4,300; the highest 2% begin near 39,000. What follows is part of a selection rich in the highest values, with near analogues and random picks from the rest.
# Target: T1, OsSMF1 (Oryza sativa, UniProt Q6ZLB0 1-436)
# T1 sequence: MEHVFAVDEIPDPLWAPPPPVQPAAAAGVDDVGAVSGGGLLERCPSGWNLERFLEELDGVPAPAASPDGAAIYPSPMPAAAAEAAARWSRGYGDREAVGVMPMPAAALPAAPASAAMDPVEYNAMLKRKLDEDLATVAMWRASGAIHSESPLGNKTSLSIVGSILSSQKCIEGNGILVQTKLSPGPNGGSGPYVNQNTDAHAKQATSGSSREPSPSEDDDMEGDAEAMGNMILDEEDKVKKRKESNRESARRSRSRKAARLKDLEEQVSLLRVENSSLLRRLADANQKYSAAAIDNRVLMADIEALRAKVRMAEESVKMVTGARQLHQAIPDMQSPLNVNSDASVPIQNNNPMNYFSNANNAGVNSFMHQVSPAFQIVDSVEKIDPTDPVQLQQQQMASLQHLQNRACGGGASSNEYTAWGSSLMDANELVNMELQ
# Experiment: protein-binding microarray (RPBM); PBS, 2% BSA, 51.3 ng/ul salmon testes DNA, 50 uM zinc acetate, 200 nM TF, 25 C, 1 h; high values mean tight binding
# Conditions: protein: recombinant; tags: N-terminal polyhistidine and DsRed monomer fusion (pET32a); chain copies: 2; label: CyDye5-dUTP incorporated in the synthesized complementary strand; 3' TTTTT single-stranded linker to array surface; dsDNA, one strand shown
# Summary of the method: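 For the binding signal, per-feature fluorescence intensity was read in arbitrary units on an Axon 4000B scanner. Before scanning, a 2% BSA-blocked custom Agilent array made double-stranded with Cy5-dUTP was washed after 1 h at 25 °C with 200 nM protein and 50 µM zinc acetate. The proteins were Ni–NTA-purified transcription factors with N-terminal polyhistidine and DsRed fusions, expressed in E. coli BL21-CodonPlus.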
row,Sequence,binding signal
1,CATGTCAGACAGTCCACGTCATCACCTTTCTCTCCCCTCTCGGAGTCACCTAGTGCAG,38200 fluorescence intensity (a.u.)
2,GGCAATCATCTTGAAGCATATCAACCCAACCTGATGTTGTCGGAGTCACCTAGTGCAG,28100 fluorescence intensity (a.u.)
3,CCCTAGTCTCCTCCCTTGTACATAGGCAAATCCATACGCACGGAGTCACCTAGTGCAG,3640 fluorescence intensity (a.u.)
4,CGGTATCGACGCAGCGTCTGAATGCAAGGGCCCGTGGTCACGGAGTCACCTAGTGCAG,27400 fluorescence intensity (a.u.)
5,CATTTATAACTTTGCTGTGTTTCACTGATGCAGGTTTTATCGGAGTCACCTAGTGCAG,3490 fluorescence intensity (a.u.)
6,ACAGGTAGCTCCATATCTTGTTCATATTGACATACACAATCGGAGTCACCTAGTGCAG,31500 fluorescence intensity (a.u.)
7,TATACACCACGTTTGCTGGCTTGGCTTCCTTCCACACTCCCGGAGTCACCTAGTGCAG,4000 fluorescence intensity (a.u.)
8,GGTTTAACCGTTTGGTAGCTGACATGTGCGCCTGGGCATACGGAGTCACCTAGTGCAG,3380 fluorescence intensity (a.u.)
9,GATATCATGTAGGAGTAGTAGTTGTTATGTGTGTGGGCTACGGAGTCACCTAGTGCAG,13000 fluorescence intensity (a.u.)
10,GCAGTAGACACGACGTACTTGTCAATGGTGAGGCATTTATCGGAGTCACCTAGTGCAG,3350 fluorescence intensity (a.u.)
11,CGGCCGCGACACGCACACGCCCACCCCACGCCCGCCGCGCCGGAGTCACCTAGTGCAG,3140 fluorescence intensity (a.u.)
12,ATTCACAGGCCTTTCTTAATTAAAACGGTAGATGGAGCAACGGAGTCACCTAGTGCAG,28400 fluorescence intensity (a.u.)
13,CCTCAGGCCGCCTCTCGTGCTGTACACGTAGGATAGCTACCGGAGTCACCTAGTGCAG,46200 fluorescence intensity (a.u.)
14,AAGCTAACTTGTGTTGCCTACACAAGTACTAAAATGGCATCGGAGTCACCTAGTGCAG,63600 fluorescence intensity (a.u.)
15,ATTGATCACTCGGACGTCACCAAACGATCGATAAACTCGTCGGAGTCACCTAGTGCAG,5630 fluorescence intensity (a.u.)
16,TTAATTCTAATGCCACTTAAGCGCAACGTCAACACCACGTCGGAGTCACCTAGTGCAG,18200 fluorescence intensity (a.u.)
17,TTTATGGATAGAAGATGCACCGGCCAGGTCATGAAGATCACGGAGTCACCTAGTGCAG,4050 fluorescence intensity (a.u.)
18,GACACGTATGATTTGTGTGGTAGTACATAGCACGCACGCACGGAGTCACCTAGTGCAG,35800 fluorescence intensity (a.u.)
19,TTATAATATATATAATAAATAAATGTATGTTTACTTATAGCGGAGTCACCTAGTGCAG,19300 fluorescence intensity (a.u.)
20,GTTCAGCTATCAAAGTCCCTGAATAGTTTAGATTTACATTCGGAGTCACCTAGTGCAG,14100 fluorescence intensity (a.u.)
21,CCCGCGGATCGATCGATCGCCGCCGCGCGCCTGGACGAGCCGGAGTCACCTAGTGCAG,3300 fluorescence intensity (a.u.)
22,CTCTGTTCACTCCACCAAACTCCTTCGATTGATCAAATGACGGAGTCACCTAGTGCAG,47200 fluorescence intensity (a.u.)
23,TCATTTCTAATGTAAATTATCTTTTGCGTAAGTAATTTCTCGGAGTCACCTAGTGCAG,3230 fluorescence intensity (a.u.)
24,GGAAAGAGAAGAGAGGAAAGAGAGATGACGTGGACACCTGCGGAGTCACCTAGTGCAG,21100 fluorescence intensity (a.u.)
25,GACACCACCGCCGCCGCCGTCCTCGTCATCTCCAGATCGCCGGAGTCACCTAGTGCAG,9120 fluorescence intensity (a.u.)
26,TATCAAATTATAGCGCAATTAGGCTCAAAAGATTCAGATTCGGAGTCACCTAGTGCAG,26600 fluorescence intensity (a.u.)
27,TTGACCGCTTGACGCGGAGCTCCCCGCCGGCCTCCTCCCCCGGAGTCACCTAGTGCAG,4540 fluorescence intensity (a.u.)
28,ACTCTAAATTTAAACTTTTCACTCAATTGAAACTTTTCAACGGAGTCACCTAGTGCAG,24700 fluorescence intensity (a.u.)

row,Sequence,binding signal
1,AGAGCCCACCAGCTGCACCGGCGTGGCATCGTCCACTTGGCGGAGTCACCTAGTGCAG,5060 fluorescence intensity (a.u.)
2,TAATTCAGCTTAATAAATTCGTCCAGCTGTTTACTGACTGCGGAGTCACCTAGTGCAG,52800 fluorescence intensity (a.u.)
3,CGTCGCCGTCGCCTCGCCTCGTCACGGCCGCCTCCGCCATCGGAGTCACCTAGTGCAG,7920 fluorescence intensity (a.u.)
4,TTTTCATAAATGCTCCTTTGAAACAAATGATTTTACCCTACGGAGTCACCTAGTGCAG,43000 fluorescence intensity (a.u.)
5,TCAGGTGAAATCTGCTTCAGCCATATTCATTGGTAATCAGCGGAGTCACCTAGTGCAG,3600 fluorescence intensity (a.u.)
6,ATTTCTACCTGACGAAGTGACGATGCACTAGCCAGCTACTCGGAGTCACCTAGTGCAG,3900 fluorescence intensity (a.u.)
7,GCGCCACCTATAAAACGCCCGCGCGCCCCGCGCCGCCTCCCGGAGTCACCTAGTGCAG,40300 fluorescence intensity (a.u.)
8,ACCACTCTACCACAACCATTACGCTATCCGCCACGAGCAACGGAGTCACCTAGTGCAG,3270 fluorescence intensity (a.u.)
9,TATATTTCATTAATATAAATAAAATTAAAATGTTACTTAACGGAGTCACCTAGTGCAG,25600 fluorescence intensity (a.u.)
10,GGGGAGGAGGACGAGTAACAGACGTGGTGGCCGCCGAGGCCGGAGTCACCTAGTGCAG,3490 fluorescence intensity (a.u.)
11,ATCCCCGGTCATCTCGCCTCGTCTCGTCCCGTCCCTGCGCCGGAGTCACCTAGTGCAG,3460 fluorescence intensity (a.u.)
12,CCGGATCGAATTGCCACGTAAGCGTCACGTCACTGCCACACGGAGTCACCTAGTGCAG,17100 fluorescence intensity (a.u.)
13,GTGTTTTGACGCATGCATGCCGTTGGTCATCAGTTAATCACGGAGTCACCTAGTGCAG,3480 fluorescence intensity (a.u.)
14,TATGTTGAGTTTGAATTTGTATATTTATGAAATGGCATATCGGAGTCACCTAGTGCAG,33000 fluorescence intensity (a.u.)
15,TACTTCTTCTAAATGCTATAGCCAGGGAATGCAAACGAGACGGAGTCACCTAGTGCAG,42000 fluorescence intensity (a.u.)
16,CACTCCAGAACCAAACGTTTGATGACTCTCTGCTTTTGCGCGGAGTCACCTAGTGCAG,4570 fluorescence intensity (a.u.)
17,AAAACTTGCAACTGCAATTCATGTCAATTTGCCACATCACCGGAGTCACCTAGTGCAG,13200 fluorescence intensity (a.u.)
18,ACTCTGCCGGCAGGCGTACGTGTGTCCCGGCATTTGGTCGCGGAGTCACCTAGTGCAG,4500 fluorescence intensity (a.u.)
19,TTCATATTTATTTGATGACGTGGCTAATCCTGGTCGGATCCGGAGTCACCTAGTGCAG,40700 fluorescence intensity (a.u.)
20,TCCCGCCAAATCACCGATCCGCGCCTCACGCCACGTCAACCGGAGTCACCTAGTGCAG,16000 fluorescence intensity (a.u.)
21,TCAATAGAAAATAAACTGATTCATGTTAAAACCTTCACACCGGAGTCACCTAGTGCAG,46600 fluorescence intensity (a.u.)
22,TGAACCGGCCGGTTTTCATGTGAACCGTGAACCGTAATAACGGAGTCACCTAGTGCAG,3240 fluorescence intensity (a.u.)
23,GCTTTCAAAGCACTCAATTTTCCAGGTCATAACTGTTTTCCGGAGTCACCTAGTGCAG,5050 fluorescence intensity (a.u.)
24,TTGTTGGTGTTTCCTCGTCCGCGTCGTCGGTTGCATTCTCCGGAGTCACCTAGTGCAG,3190 fluorescence intensity (a.u.)
25,AATTCTAGGTCCAGCACTGTGCTTACCTGTATAGAAGCCTCGGAGTCACCTAGTGCAG,3200 fluorescence intensity (a.u.)
26,CGTAACGCGATCGAGAACCGACTCAGCCGAGACTCATCGTCGGAGTCACCTAGTGCAG,3710 fluorescence intensity (a.u.)
27,CCAAAGCTGCGCAGCACCCTGAACGGCACCACACCACGGACGGAGTCACCTAGTGCAG,57400 fluorescence intensity (a.u.)
